Three compounds from ChEMBL document CHEMBL3433997, “St. Jude Leishmania screening dataset” (2016) can be followed below.

Common to all, as to type: functional
The target of assay [1] is Solute carrier family 2, facilitated glucose transporter member 1 (Homo sapiens) (UniProt P11166). Kind of assay: ST_JUDE_LEISH: Cytotoxicity at 2uM final concentration against transgenic Leishmania Mexicana promastigotes LmGLUT1 that are glucose transport deficient and complemented with the human glucose transporter GLUT1. Activity is measured by DNA content using SYBR green in vitro.

Assay [2] deals with Hexose transporter 1 (Plasmodium falciparum) (UniProt O97467). Kind of assay: ST_JUDE_LEISH: Cytotoxicity at 2uM final concentration against transgenic Leishmania Mexicana promastigotes LmPfHT that are glucose transport deficient and complemented with the Plasmodium falciparum hexose transporter. Activity is measured by DNA content using SYBR green in vitro.
The target of assay [3] is Glucose transporter (Leishmania mexicana) (UniProt O61059). Briefly: ST_JUDE_LEISH: Cytotoxicity at 2uM final concentration against transgenic Leishmania Mexicana promastigotes LmGT2 that are glucose transport deficient and complemented with the L. Mexicana glucose transporter 2. Activity is measured by DNA content using SYBR green in vitro.

Chain of Solute carrier family 2, facilitated glucose transporter member 1 (Homo sapiens) (P11166 whole entry): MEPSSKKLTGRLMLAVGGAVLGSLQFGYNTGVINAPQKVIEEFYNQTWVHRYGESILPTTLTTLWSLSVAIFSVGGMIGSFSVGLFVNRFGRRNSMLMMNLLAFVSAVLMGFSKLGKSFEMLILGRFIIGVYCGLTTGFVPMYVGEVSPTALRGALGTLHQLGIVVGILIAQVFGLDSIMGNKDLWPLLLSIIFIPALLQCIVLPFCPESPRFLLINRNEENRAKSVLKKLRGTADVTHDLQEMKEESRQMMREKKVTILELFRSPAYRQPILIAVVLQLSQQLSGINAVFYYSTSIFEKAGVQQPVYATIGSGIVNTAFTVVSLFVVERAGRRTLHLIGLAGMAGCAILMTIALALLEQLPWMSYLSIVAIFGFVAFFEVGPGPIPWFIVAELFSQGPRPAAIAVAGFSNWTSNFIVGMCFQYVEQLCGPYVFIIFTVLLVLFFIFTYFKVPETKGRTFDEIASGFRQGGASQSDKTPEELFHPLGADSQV

On to `OC(CNc1ccnc(Nc2ccccc2)n1)c1ccc(C(F)(F)F)cc1` (centres undefined), for which the results for the inhibition in assay [1], in assay [2] and in assay [3] were 5.97%, 5.69% and 1.23%, respectively.
In the same order, the values of `Cc1cc(N)cc2nc(-c3ccc(N)cc3)[nH]c12` are 3.09%, 2.43% and 1.68%.
For `CCc1cccc(-c2cc(N)n(C)c3nc(N)nc(=O)c2-3)c1`, in that order: -0.01%, 0.41% and -1.13%.
